# Assay results reported in the supplement of paper PMC6555819.
# What was measured:
# Assay in all cases: PBM binding z-score (relative to random genomic background probes); higher = stronger binding; sequences stand for … in GC…GCGATTGACAGCGTAGAATGAAGG
# [1] = test system: PPARg:RXRa IVT, anti-PPARg (NR concentration 270 nM, RXRa partner concentration 90 nM)
# Method in brief: (§1)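 For binding z-scores, the reference was random background probes on custom Agilent 4×180K protein-binding microarrays. These arrays were incubated 1 h with ligand-free nuclear receptor dimers in PBS pH 7.4, 2% milk, 0.02% Triton X-100, 1 mM DTT, 0.2 mg/mL BSA and 0.4 mg/ml salmon testes DNA. Fluorescence was scanned after antibody detection of each partner (one per run) and regression-normalized.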
# [2] = test system: PPARg DBDmut:RXRa IVT, anti-PPARg (DBD mutation: PPARg1 K132A/R137A, NR concentration 270 nM, RXRa partner concentration 90 nM)
# Method in brief: as §1
# [3] = test system: PPARg DBDmut IVT, anti-PPARg (DBD mutation: PPARg1 K132A/R137A, NR concentration 270 nM)
# Method in brief: as §1
# [4] = test system: PPARg homodimer (NR concentration 180 nM)
# Method in brief: as §1
# [5] = test system: PXR:RXRa (NR concentration 270 nM, RXRa partner concentration 90 nM)
# Method in brief: as §1
# [6] = test system: PXR homodimer (NR concentration 270 nM)
# Method in brief: as §1
# [7] = test system: RARa:RXR (NR concentration 270 nM, RXRa partner concentration 90 nM)
# Method in brief: as §1
# [8] = test system: RARa homodimer (NR concentration 270 nM)
# Method in brief: as §1
# [9] = test system: RARb homodimer (NR concentration 270 nM)
# Method in brief: as §1
# [10] = test system: RARb:RXRa (NR concentration 270 nM, RXRa partner concentration 90 nM)
# Method in brief: as §1
Sequence,PBM binding z-score [1],PBM binding z-score [2],PBM binding z-score [3],PBM binding z-score [4],PBM binding z-score [5],PBM binding z-score [6],PBM binding z-score [7],PBM binding z-score [8],PBM binding z-score [9],PBM binding z-score [10]
CGTCCAAGGTCACGGTCAGTGAAAGAGACTCGAA,5.66,1.95,0.958,4.68,4.93,0.843,6.25,2.14,4.71,–
GGAACGAGGTCATTCGAGTTGATAGCATGGCGAT,5.89,0.79,0.0541,1.95,–,7.74,5.14,-0.0279,3.81,4.9
CGTCAAAGTTCAACTAAGGTTACGTAAAGCACGC,2.44,1.54,1.43,3.83,–,8.22,5.27,1.91,5.67,5.44
CGTCAAAGGTCAAAGGTCAGTGAAGAGATGACGG,6.51,2.46,1.92,4.68,7.37,1.83,9.15,3.92,6.09,–
TTACCAAGGTCAAGGTCGTTGATCCCTCTGTAGA,5.09,1.64,0.631,4.12,5.31,2.27,5.57,1.71,4.86,–
CGTCAAAGGTCAAGGTCAGTGAAAGAGACTCGAA,6.36,3.41,4.07,6.26,6.26,1.8,6.98,4.06,5.34,–
ATCGAAAGGTCATGAGGTGAGTATACAGAAAGGC,5.59,2.8,3,4.69,5.71,0.933,–,3.7,5.04,–
CAAACTAGGTCAAAAGGTCAAAGTCCGCTTCCCG,8.17,1.83,1.09,7.65,6.71,2.96,–,5.47,6.38,–
ATCAAAAGGTCGAGGTGAGTATAGAGAAAGGGAA,2.79,1.63,1.54,2.27,2.86,1.09,–,1.57,3.28,4.53
CCTTAGGGGTCAAGGTTATAGCACGGGTGGTACG,5.19,1.1,0.837,4.4,6.23,1.1,–,2.38,5.11,–
CGTCAAAGGTCAATGCTAGGTCAGTGAAAGCATT,6.13,2.05,0.936,5.64,5.96,1.66,6.85,2.5,5.56,–
GGAACGAGGTCAAGTTGATAGCAGAGTTTGATGG,6.52,2.59,0.598,3.81,5.86,2.91,5.81,2.1,4.59,–
CGTCAAAGGTCAGCAGGTCAGTGAAAGCGACGTG,5.73,1.7,1.47,7.06,5.39,0.608,–,4.86,5.42,–
TCTAGTCGGTCAAAGGTCACACACTCGAAATGCG,6.92,1.34,1.59,5.59,6.26,1.5,–,2.61,5.22,5.34
GCTGCTAGGTCAACTGATGGTCAACTAAAGCTCG,4.19,-0.672,0.0374,2.3,2,-0.565,–,0.323,3.7,4.29
CAAAATAGGTCACAGAGGTCAAAGTCCGTGCGTA,8.25,1.92,1.23,4.67,6.99,10.7,7.81,1.88,5.93,–
CAAAATAGGTCAAAGGTCAAAGTCGAGCCAACCA,8.59,3.03,1.57,4.96,7.32,2.02,9.14,3.71,5.5,–
CGTCAAAGGTCAGAGAGGTCAGTGAATGCCGAGT,5.36,0.83,0.0737,5.81,6.7,12.3,–,5.86,6.19,–
CAAACCAGGTCACAGAGGTCAAAGTCCGTGCGTA,7.43,3.56,2.74,5.78,7.23,14.2,–,4.25,5.56,5.41
CCTGCTAGGTCAAAGGTCAGCTAAAGCAGCTCGC,7.37,3.16,2.19,7.33,–,0.666,–,3.79,4.91,–
GATACGGGGTCAAGGCCAGAGTACGCGTATTGAT,6.14,2.81,2.07,4.21,–,1.08,–,2.18,4.32,5.26
